Read-outs that look alike come from different tables or passages of the source.
Tests used:
Conditions in all cases: read-out: apparent Kd, n = 1
MAP2K1 = test system: MAP2K1
MAP3K5 = test system: MAP3K5
MAPK10 = test system: MAPK10
[1] = compound concentrations:100 nM and 1000 nM (sheet 'Lestaurtinib' of Supplementary Table 1),run:Lestaurtinib_02765_R3,Plate:MR026
[2] = compound concentrations:100 nM and 1000 nM (sheet 'Lestaurtinib' of Supplementary Table 1),run:Lestaurtinib_02766_R3,Plate:MR027
[3] = compound concentrations:100 nM and 1000 nM (sheet 'Lestaurtinib' of Supplementary Table 1),run:Lestaurtinib_02768_R3,Plate:MR028
[4] = compound concentrations:100 nM and 1000 nM (sheet 'Lestaurtinib' of Supplementary Table 1),run:Lestaurtinib_02795_R2,Plate:MR022
[5] = compound concentrations:100 nM and 1000 nM (sheet 'Lestaurtinib' of Supplementary Table 1),run:Lestaurtinib_03172_R3,Plate:MR031
[6] = compound concentrations:100 nM and 1000 nM (sheet 'Lestaurtinib' of Supplementary Table 1),run:Lestaurtinib_03260_R1,Plate:MR033
[7] = compound concentrations:100 nM and 1000 nM (sheet 'Lestaurtinib' of Supplementary Table 1),run:Lestaurtinib_03260_R3,Plate:MR033
[8] = compound concentrations:100 nM and 1000 nM (sheet 'Lestaurtinib' of Supplementary Table 1),run:Lestaurtinib_02367_R1,Plate:MR003
[9] = compound concentrations:100 nM and 1000 nM (sheet 'Lestaurtinib' of Supplementary Table 1),run:Lestaurtinib_02407_R1,Plate:MR005
[10] = compound concentrations:100 nM and 1000 nM (sheet 'Lestaurtinib' of Supplementary Table 1),run:Lestaurtinib_02407_R2,Plate:MR005
[11] = compound concentrations:100 nM and 1000 nM (sheet 'Lestaurtinib' of Supplementary Table 1),run:Lestaurtinib_02422_R2,Plate:MR006
[12] = compound concentrations:100 nM and 1000 nM (sheet 'Lestaurtinib' of Supplementary Table 1),run:Lestaurtinib_02437_R1,Plate:MR007
[13] = compound concentrations:100 nM and 1000 nM (sheet 'Lestaurtinib' of Supplementary Table 1),run:Lestaurtinib_02437_R2,Plate:MR007
[14] = compound concentrations:100 nM and 1000 nM (sheet 'Lestaurtinib' of Supplementary Table 1),run:Lestaurtinib_02473_R1,Plate:MR010
[15] = compound concentrations:100 nM and 1000 nM (sheet 'Lestaurtinib' of Supplementary Table 1),run:Lestaurtinib_02473_R2,Plate:MR010
[16] = compound concentrations:100 nM and 1000 nM (sheet 'Lestaurtinib' of Supplementary Table 1),run:Lestaurtinib_02473_R3,Plate:MR010
[17] = compound concentrations:100 nM and 1000 nM (sheet 'Lestaurtinib' of Supplementary Table 1),run:Lestaurtinib_02482_R1,Plate:MR011
[18] = compound concentrations:100 nM and 1000 nM (sheet 'Lestaurtinib' of Supplementary Table 1),run:Lestaurtinib_02482_R2,Plate:MR011
[19] = compound concentrations:100 nM and 1000 nM (sheet 'Lestaurtinib' of Supplementary Table 1),run:Lestaurtinib_02487_R1,Plate:MR012
[20] = compound concentrations:100 nM and 1000 nM (sheet 'Lestaurtinib' of Supplementary Table 1),run:Lestaurtinib_02566_R1,Plate:MR014

Lestaurtinib
potency estimated from few doses (MAP2K1; compound concentrations:100 nM and 1000 nM (sheet 'Lestaurtinib' of Supplementary Table 1),run:Lestaurtinib_02741_R3,Plate:MR023): 1320 nM | potency estimated from few doses (MAP2K1; compound concentrations:100 nM and 1000 nM (sheet 'Lestaurtinib' of Supplementary Table 1),run:Lestaurtinib_02748_R1,Plate:MR024): 1440 nM | potency estimated from few doses (MAP2K1; compound concentrations:100 nM and 1000 nM (sheet 'Lestaurtinib' of Supplementary Table 1),run:Lestaurtinib_02748_R3,Plate:MR024): 1400 nM | potency estimated from few doses (MAP2K1; compound concentrations:100 nM and 1000 nM (sheet 'Lestaurtinib' of Supplementary Table 1),run:Lestaurtinib_02752_R2,Plate:MR025): 1510 nM | potency estimated from few doses (MAP2K1; compound concentrations:100 nM and 1000 nM (sheet 'Lestaurtinib' of Supplementary Table 1),run:Lestaurtinib_02765_R2,Plate:MR026): 1620 nM | potency estimated from few doses (MAP2K1; [1]): 1670 nM | potency estimated from few doses (MAP2K1; compound concentrations:100 nM and 1000 nM (sheet 'Lestaurtinib' of Supplementary Table 1),run:Lestaurtinib_02766_R1,Plate:MR027): 964 nM | potency estimated from few doses (MAP2K1; [2]): 1540 nM | potency estimated from few doses (MAP2K1; [3]): 2210 nM | potency estimated from few doses (MAP2K1; [4]): 771 nM | potency estimated from few doses (MAP2K1; compound concentrations:100 nM and 1000 nM (sheet 'Lestaurtinib' of Supplementary Table 1),run:Lestaurtinib_02802_R1,Plate:MR029): 1900 nM | potency estimated from few doses (MAP2K1; compound concentrations:100 nM and 1000 nM (sheet 'Lestaurtinib' of Supplementary Table 1),run:Lestaurtinib_02896_R1,Plate:MR030): 803 nM | potency estimated from few doses (MAP2K1; [5]): 823 nM | potency estimated from few doses (MAP2K1; compound concentrations:100 nM and 1000 nM (sheet 'Lestaurtinib' of Supplementary Table 1),run:Lestaurtinib_03252_R1,Plate:MR032): 1540 nM | potency estimated from few doses (MAP2K1; [6]): 1210 nM | potency estimated from few doses (MAP2K1; [7]): 2310 nM | potency estimated from few doses (MAP3K5; compound concentrations:100 nM and 1000 nM (sheet 'Lestaurtinib' of Supplementary Table 1),run:Lestaurtinib_02364_R1,Plate:MR002): 938 nM | potency estimated from few doses (MAP3K5; [8]): 1240 nM | potency estimated from few doses (MAP3K5; compound concentrations:100 nM and 1000 nM (sheet 'Lestaurtinib' of Supplementary Table 1),run:Lestaurtinib_02381_R1,Plate:MR004): 987 nM | potency estimated from few doses (MAP3K5; compound concentrations:100 nM and 1000 nM (sheet 'Lestaurtinib' of Supplementary Table 1),run:Lestaurtinib_02381_R2,Plate:MR004): 926 nM | potency estimated from few doses (MAP3K5; compound concentrations:100 nM and 1000 nM (sheet 'Lestaurtinib' of Supplementary Table 1),run:Lestaurtinib_02381_R3,Plate:MR004): 826 nM | potency estimated from few doses (MAP3K5; [9]): 1600 nM | potency estimated from few doses (MAP3K5; [10]): 1350 nM | potency estimated from few doses (MAP3K5; [11]): 1150 nM | potency estimated from few doses (MAP3K5; [12]): 1460 nM | potency estimated from few doses (MAP3K5; [13]): 983 nM | potency estimated from few doses (MAP3K5; compound concentrations:100 nM and 1000 nM (sheet 'Lestaurtinib' of Supplementary Table 1),run:Lestaurtinib_02438_R2,Plate:MR008): 1370 nM | potency estimated from few doses (MAP3K5; compound concentrations:100 nM and 1000 nM (sheet 'Lestaurtinib' of Supplementary Table 1),run:Lestaurtinib_02438_R3,Plate:MR008): 1530 nM | potency estimated from few doses (MAP3K5; compound concentrations:100 nM and 1000 nM (sheet 'Lestaurtinib' of Supplementary Table 1),run:Lestaurtinib_02443_R1,Plate:MR009): 1310 nM | potency estimated from few doses (MAP3K5; compound concentrations:100 nM and 1000 nM (sheet 'Lestaurtinib' of Supplementary Table 1),run:Lestaurtinib_02443_R2,Plate:MR009): 1410 nM | potency estimated from few doses (MAP3K5; [14]): 969 nM | potency estimated from few doses (MAP3K5; [15]): 1430 nM | potency estimated from few doses (MAP3K5; [16]): 858 nM | potency estimated from few doses (MAP3K5; [17]): 1460 nM | potency estimated from few doses (MAP3K5; [18]): 1890 nM | potency estimated from few doses (MAP3K5; [19]): 1210 nM | potency estimated from few doses (MAP3K5; [20]): 946 nM | potency estimated from few doses (MAP3K5; compound concentrations:100 nM and 1000 nM (sheet 'Lestaurtinib' of Supplementary Table 1),run:Lestaurtinib_02572_R3,Plate:MR015): 1620 nM | potency estimated from few doses (MAP3K5; compound concentrations:100 nM and 1000 nM (sheet 'Lestaurtinib' of Supplementary Table 1),run:Lestaurtinib_02577_R1,Plate:MR016): 1360 nM | potency estimated from few doses (MAP3K5; compound concentrations:100 nM and 1000 nM (sheet 'Lestaurtinib' of Supplementary Table 1),run:Lestaurtinib_02584_R2,Plate:MR017): 1300 nM | potency estimated from few doses (MAP3K5; compound concentrations:100 nM and 1000 nM (sheet 'Lestaurtinib' of Supplementary Table 1),run:Lestaurtinib_02584_R3,Plate:MR017): 1360 nM | potency estimated from few doses (MAP3K5; compound concentrations:100 nM and 1000 nM (sheet 'Lestaurtinib' of Supplementary Table 1),run:Lestaurtinib_02601_R1,Plate:MR018): 1700 nM | potency estimated from few doses (MAP3K5; compound concentrations:100 nM and 1000 nM (sheet 'Lestaurtinib' of Supplementary Table 1),run:Lestaurtinib_02601_R2,Plate:MR018): 1460 nM | potency estimated from few doses (MAP3K5; compound concentrations:100 nM and 1000 nM (sheet 'Lestaurtinib' of Supplementary Table 1),run:Lestaurtinib_02606_R1,Plate:MR019): 1440 nM | potency estimated from few doses (MAP3K5; compound concentrations:100 nM and 1000 nM (sheet 'Lestaurtinib' of Supplementary Table 1),run:Lestaurtinib_02606_R3,Plate:MR019): 1350 nM | potency estimated from few doses (MAP3K5; compound concentrations:100 nM and 1000 nM (sheet 'Lestaurtinib' of Supplementary Table 1),run:Lestaurtinib_02624_R1,Plate:MR020): 1440 nM | potency estimated from few doses (MAP3K5; compound concentrations:100 nM and 1000 nM (sheet 'Lestaurtinib' of Supplementary Table 1),run:Lestaurtinib_02624_R2,Plate:MR020): 998 nM | potency estimated from few doses (MAP3K5; compound concentrations:100 nM and 1000 nM (sheet 'Lestaurtinib' of Supplementary Table 1),run:Lestaurtinib_02724_R1,Plate:MR021): 998 nM | potency estimated from few doses (MAP3K5; compound concentrations:100 nM and 1000 nM (sheet 'Lestaurtinib' of Supplementary Table 1),run:Lestaurtinib_02741_R1,Plate:MR023): 916 nM | potency estimated from few doses (MAP3K5; compound concentrations:100 nM and 1000 nM (sheet 'Lestaurtinib' of Supplementary Table 1),run:Lestaurtinib_02765_R1,Plate:MR026): 1490 nM | potency estimated from few doses (MAP3K5; [1]): 1830 nM | potency estimated from few doses (MAP3K5; compound concentrations:100 nM and 1000 nM (sheet 'Lestaurtinib' of Supplementary Table 1),run:Lestaurtinib_02766_R2,Plate:MR027): 1150 nM | potency estimated from few doses (MAP3K5; [2]): 942 nM | potency estimated from few doses (MAP3K5; compound concentrations:100 nM and 1000 nM (sheet 'Lestaurtinib' of Supplementary Table 1),run:Lestaurtinib_02768_R1,Plate:MR028): 1150 nM | potency estimated from few doses (MAP3K5; [3]): 923 nM | potency estimated from few doses (MAP3K5; [4]): 1340 nM | potency estimated from few doses (MAP3K5; compound concentrations:100 nM and 1000 nM (sheet 'Lestaurtinib' of Supplementary Table 1),run:Lestaurtinib_02802_R3,Plate:MR029): 687 nM | potency estimated from few doses (MAP3K5; compound concentrations:100 nM and 1000 nM (sheet 'Lestaurtinib' of Supplementary Table 1),run:Lestaurtinib_03172_R1,Plate:MR031): 1310 nM | potency estimated from few doses (MAP3K5; [5]): 1570 nM | potency estimated from few doses (MAP3K5; [6]): 1750 nM | potency estimated from few doses (MAP3K5; compound concentrations:100 nM and 1000 nM (sheet 'Lestaurtinib' of Supplementary Table 1),run:Lestaurtinib_03260_R2,Plate:MR033): 1460 nM | potency estimated from few doses (MAP3K5; [7]): 1580 nM | potency estimated from few doses (MAPK10; compound concentrations:100 nM and 1000 nM (sheet 'Lestaurtinib' of Supplementary Table 1),run:Lestaurtinib_02339_R2,Plate:MR001): 617 nM | potency estimated from few doses (MAPK10; compound concentrations:100 nM and 1000 nM (sheet 'Lestaurtinib' of Supplementary Table 1),run:Lestaurtinib_02339_R3,Plate:MR001): 1150 nM | potency estimated from few doses (MAPK10; compound concentrations:100 nM and 1000 nM (sheet 'Lestaurtinib' of Supplementary Table 1),run:Lestaurtinib_02364_R2,Plate:MR002): 618 nM | potency estimated from few doses (MAPK10; compound concentrations:100 nM and 1000 nM (sheet 'Lestaurtinib' of Supplementary Table 1),run:Lestaurtinib_02364_R3,Plate:MR002): 801 nM | potency estimated from few doses (MAPK10; [8]): 1620 nM | potency estimated from few doses (MAPK10; compound concentrations:100 nM and 1000 nM (sheet 'Lestaurtinib' of Supplementary Table 1),run:Lestaurtinib_02367_R3,Plate:MR003): 623 nM | potency estimated from few doses (MAPK10; [9]): 932 nM | potency estimated from few doses (MAPK10; [10]): 763 nM | potency estimated from few doses (MAPK10; compound concentrations:100 nM and 1000 nM (sheet 'Lestaurtinib' of Supplementary Table 1),run:Lestaurtinib_02407_R3,Plate:MR005): 1460 nM | potency estimated from few doses (MAPK10; compound concentrations:100 nM and 1000 nM (sheet 'Lestaurtinib' of Supplementary Table 1),run:Lestaurtinib_02422_R1,Plate:MR006): 575 nM | potency estimated from few doses (MAPK10; [11]): 964 nM | potency estimated from few doses (MAPK10; compound concentrations:100 nM and 1000 nM (sheet 'Lestaurtinib' of Supplementary Table 1),run:Lestaurtinib_02422_R3,Plate:MR006): 609 nM | potency estimated from few doses (MAPK10; [12]): 865 nM | potency estimated from few doses (MAPK10; [13]): 838 nM | potency estimated from few doses (MAPK10; compound concentrations:100 nM and 1000 nM (sheet 'Lestaurtinib' of Supplementary Table 1),run:Lestaurtinib_02443_R3,Plate:MR009): 798 nM | potency estimated from few doses (MAPK10; [14]): 970 nM | potency estimated from few doses (MAPK10; [15]): 755 nM | potency estimated from few doses (MAPK10; [16]): 882 nM | potency estimated from few doses (MAPK10; [17]): 469 nM | potency estimated from few doses (MAPK10; [18]): 898 nM | potency estimated from few doses (MAPK10; compound concentrations:100 nM and 1000 nM (sheet 'Lestaurtinib' of Supplementary Table 1),run:Lestaurtinib_02482_R3,Plate:MR011): 612 nM | potency estimated from few doses (MAPK10; [19]): 798 nM | potency estimated from few doses (MAPK10; compound concentrations:100 nM and 1000 nM (sheet 'Lestaurtinib' of Supplementary Table 1),run:Lestaurtinib_02487_R2,Plate:MR012): 744 nM | potency estimated from few doses (MAPK10; [20]): 712 nM

From PMC11062922 (Nature Chemical Biology, 2023)
